From ChEMBL document CHEMBL1961873, “Compounds: GSK PKIS; Assays: Nanosyn kinase panel” (2012) come the findings set out here.

Test [1] has as its target Tyrosine-protein kinase CSK (Homo sapiens) (UniProt P41240). The settings on record: at 1 µM.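 Further: each value is an averaged inhibition reading.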
Test [2] has as its target T1, Discoidin domain-containing receptor 2 (Homo sapiens) (UniProt Q16832).
T1 sequence (whole entry): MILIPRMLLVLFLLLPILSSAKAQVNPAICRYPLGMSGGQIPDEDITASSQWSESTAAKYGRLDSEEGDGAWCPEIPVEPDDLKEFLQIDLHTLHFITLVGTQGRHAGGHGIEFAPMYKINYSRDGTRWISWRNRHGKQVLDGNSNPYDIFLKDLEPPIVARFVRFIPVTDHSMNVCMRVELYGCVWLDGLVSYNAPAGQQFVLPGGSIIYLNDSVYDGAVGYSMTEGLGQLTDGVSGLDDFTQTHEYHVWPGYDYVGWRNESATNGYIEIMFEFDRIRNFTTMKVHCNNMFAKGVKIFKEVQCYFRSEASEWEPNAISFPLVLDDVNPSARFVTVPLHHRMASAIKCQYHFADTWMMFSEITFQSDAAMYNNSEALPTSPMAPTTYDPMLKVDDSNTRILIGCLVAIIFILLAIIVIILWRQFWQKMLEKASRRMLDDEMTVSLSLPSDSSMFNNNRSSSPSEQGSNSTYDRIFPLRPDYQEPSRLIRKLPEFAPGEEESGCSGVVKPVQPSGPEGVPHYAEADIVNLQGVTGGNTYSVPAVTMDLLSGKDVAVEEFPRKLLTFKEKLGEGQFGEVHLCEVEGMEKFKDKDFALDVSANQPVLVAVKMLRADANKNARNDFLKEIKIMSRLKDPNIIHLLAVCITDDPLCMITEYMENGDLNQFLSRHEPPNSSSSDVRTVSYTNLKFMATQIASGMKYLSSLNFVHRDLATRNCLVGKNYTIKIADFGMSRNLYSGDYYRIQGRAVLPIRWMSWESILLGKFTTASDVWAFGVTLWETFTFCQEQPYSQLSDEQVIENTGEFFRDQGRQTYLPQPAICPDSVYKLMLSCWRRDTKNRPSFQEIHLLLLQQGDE
To be noted: at 0.1 µM.

In test [3] the target is T1, Discoidin domain-containing receptor 2 (Homo sapiens). The settings on record: at 1 µM.
Test [4] deals with Epidermal growth factor receptor (Homo sapiens) (UniProt P00533). To be noted: at 0.1 µM.
Epidermal growth factor receptor (Homo sapiens), sequence (P00533 whole entry): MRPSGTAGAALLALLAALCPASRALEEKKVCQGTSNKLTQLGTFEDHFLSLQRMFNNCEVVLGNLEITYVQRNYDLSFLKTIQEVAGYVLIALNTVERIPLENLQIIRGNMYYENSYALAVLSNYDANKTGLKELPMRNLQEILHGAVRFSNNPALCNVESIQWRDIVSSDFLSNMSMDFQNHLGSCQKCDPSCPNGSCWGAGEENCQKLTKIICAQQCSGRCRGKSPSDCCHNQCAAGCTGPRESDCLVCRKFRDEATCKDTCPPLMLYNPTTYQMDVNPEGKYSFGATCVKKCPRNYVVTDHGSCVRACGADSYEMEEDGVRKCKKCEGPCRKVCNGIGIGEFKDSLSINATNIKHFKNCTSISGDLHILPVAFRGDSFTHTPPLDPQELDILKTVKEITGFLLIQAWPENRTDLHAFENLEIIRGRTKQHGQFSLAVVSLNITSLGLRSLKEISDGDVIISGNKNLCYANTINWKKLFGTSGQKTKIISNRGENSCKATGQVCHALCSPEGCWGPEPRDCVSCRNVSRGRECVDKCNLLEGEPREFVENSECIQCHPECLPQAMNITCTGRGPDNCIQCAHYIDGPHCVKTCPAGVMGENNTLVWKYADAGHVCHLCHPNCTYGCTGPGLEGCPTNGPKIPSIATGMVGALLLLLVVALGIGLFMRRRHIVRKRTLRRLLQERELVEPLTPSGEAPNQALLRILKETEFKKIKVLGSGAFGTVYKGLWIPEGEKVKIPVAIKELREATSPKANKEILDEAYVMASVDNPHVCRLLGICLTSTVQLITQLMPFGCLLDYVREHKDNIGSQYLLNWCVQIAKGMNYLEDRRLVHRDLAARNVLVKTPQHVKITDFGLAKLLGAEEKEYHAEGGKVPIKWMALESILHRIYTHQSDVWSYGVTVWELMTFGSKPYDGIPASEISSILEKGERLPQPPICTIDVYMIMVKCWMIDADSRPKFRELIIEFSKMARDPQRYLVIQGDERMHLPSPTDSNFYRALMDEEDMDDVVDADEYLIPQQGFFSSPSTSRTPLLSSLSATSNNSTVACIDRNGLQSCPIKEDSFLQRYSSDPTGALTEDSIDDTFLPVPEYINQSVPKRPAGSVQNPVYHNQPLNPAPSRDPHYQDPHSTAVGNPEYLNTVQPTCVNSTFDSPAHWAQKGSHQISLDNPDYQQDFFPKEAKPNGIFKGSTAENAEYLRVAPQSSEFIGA
Test [5] has the same target. The settings on record: at 1 µM.
Test [6] deals with Epidermal growth factor receptor (Homo sapiens), P00533 [L858R]. To be noted: at 0.1 µM.
Epidermal growth factor receptor (Homo sapiens), P00533 [L858R], sequence (P00533 whole entry L858R): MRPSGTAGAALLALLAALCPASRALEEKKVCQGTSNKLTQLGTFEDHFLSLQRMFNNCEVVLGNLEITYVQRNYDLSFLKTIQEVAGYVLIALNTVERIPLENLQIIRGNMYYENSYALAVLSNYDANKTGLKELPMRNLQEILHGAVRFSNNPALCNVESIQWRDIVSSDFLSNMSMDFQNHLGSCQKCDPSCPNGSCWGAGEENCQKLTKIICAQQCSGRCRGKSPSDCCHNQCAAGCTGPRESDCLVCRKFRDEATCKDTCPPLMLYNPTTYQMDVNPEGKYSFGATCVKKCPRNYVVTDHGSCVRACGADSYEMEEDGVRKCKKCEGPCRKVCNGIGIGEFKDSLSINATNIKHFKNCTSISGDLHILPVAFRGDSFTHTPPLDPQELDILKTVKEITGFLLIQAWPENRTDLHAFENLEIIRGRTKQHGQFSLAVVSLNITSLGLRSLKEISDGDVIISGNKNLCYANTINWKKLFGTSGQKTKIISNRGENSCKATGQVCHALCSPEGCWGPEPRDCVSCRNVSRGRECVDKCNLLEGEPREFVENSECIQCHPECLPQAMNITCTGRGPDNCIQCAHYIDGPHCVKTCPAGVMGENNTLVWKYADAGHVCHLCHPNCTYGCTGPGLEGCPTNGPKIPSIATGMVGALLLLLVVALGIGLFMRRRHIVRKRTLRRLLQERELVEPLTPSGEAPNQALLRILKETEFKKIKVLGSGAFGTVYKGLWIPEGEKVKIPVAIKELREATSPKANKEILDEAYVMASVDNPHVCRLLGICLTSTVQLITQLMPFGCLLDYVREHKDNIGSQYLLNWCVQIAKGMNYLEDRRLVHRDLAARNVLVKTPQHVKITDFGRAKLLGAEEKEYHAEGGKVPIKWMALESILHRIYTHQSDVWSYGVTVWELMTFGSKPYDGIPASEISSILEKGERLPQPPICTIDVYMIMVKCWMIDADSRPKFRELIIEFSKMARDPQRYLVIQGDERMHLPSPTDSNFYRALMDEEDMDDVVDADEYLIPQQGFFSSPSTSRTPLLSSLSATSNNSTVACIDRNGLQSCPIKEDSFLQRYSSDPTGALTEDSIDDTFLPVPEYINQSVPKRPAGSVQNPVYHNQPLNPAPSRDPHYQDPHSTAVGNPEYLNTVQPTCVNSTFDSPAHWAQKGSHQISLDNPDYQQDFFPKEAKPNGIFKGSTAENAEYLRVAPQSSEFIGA
Test [7] has the same test system. To be noted: at 1 µM.
For test [8], the system named is Epidermal growth factor receptor (Homo sapiens), P00533 [L861Q]. The settings on record: at 0.1 µM.
For test [9] the test system is unchanged. The settings on record: at 1 µM.
Test [10] concerns Epidermal growth factor receptor (Homo sapiens), P00533 [T790M]. The settings on record: at 0.1 µM.
The test system is the same in test [11]. To be noted: at 1 µM.
The subject of test [12] is Epidermal growth factor receptor (Homo sapiens), P00533 [L858R,T790M]. The settings on record: at 0.1 µM.
The test system is the same in test [13]. The settings on record: at 1 µM.
The target in test [14] is Ephrin type-A receptor 2 (Homo sapiens) (UniProt P29317). To be noted: at 0.1 µM.
Ephrin type-A receptor 2 (Homo sapiens), sequence (P29317 whole entry): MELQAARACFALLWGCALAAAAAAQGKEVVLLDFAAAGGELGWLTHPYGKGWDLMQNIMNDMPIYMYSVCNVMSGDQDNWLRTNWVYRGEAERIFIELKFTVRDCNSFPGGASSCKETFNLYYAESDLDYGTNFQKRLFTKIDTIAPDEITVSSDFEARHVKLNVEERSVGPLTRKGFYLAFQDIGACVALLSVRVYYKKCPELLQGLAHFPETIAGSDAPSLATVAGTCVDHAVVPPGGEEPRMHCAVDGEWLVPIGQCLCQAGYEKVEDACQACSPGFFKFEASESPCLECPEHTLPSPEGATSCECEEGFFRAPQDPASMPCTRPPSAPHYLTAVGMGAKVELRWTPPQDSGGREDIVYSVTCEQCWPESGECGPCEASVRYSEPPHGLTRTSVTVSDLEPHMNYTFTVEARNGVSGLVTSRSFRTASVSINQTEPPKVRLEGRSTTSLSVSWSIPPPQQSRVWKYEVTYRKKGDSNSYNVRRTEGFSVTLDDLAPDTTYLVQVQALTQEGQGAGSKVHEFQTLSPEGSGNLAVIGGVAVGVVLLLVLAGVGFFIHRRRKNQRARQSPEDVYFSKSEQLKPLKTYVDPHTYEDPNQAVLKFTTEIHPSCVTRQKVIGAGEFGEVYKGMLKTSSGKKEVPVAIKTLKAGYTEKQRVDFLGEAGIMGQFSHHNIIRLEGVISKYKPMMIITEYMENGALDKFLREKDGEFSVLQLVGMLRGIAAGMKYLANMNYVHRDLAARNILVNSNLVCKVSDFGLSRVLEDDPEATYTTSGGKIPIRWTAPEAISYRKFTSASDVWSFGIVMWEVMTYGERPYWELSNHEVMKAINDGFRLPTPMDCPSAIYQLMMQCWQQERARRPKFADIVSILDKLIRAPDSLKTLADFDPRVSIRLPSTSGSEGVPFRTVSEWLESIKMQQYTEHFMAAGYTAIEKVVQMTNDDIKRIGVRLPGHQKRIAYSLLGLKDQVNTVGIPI
Test [15] shares this target. The settings on record: at 1 µM.
For test [16], the target named is T2, Ephrin type-A receptor 3 (Homo sapiens) (UniProt P29320).
T2 sequence (whole entry): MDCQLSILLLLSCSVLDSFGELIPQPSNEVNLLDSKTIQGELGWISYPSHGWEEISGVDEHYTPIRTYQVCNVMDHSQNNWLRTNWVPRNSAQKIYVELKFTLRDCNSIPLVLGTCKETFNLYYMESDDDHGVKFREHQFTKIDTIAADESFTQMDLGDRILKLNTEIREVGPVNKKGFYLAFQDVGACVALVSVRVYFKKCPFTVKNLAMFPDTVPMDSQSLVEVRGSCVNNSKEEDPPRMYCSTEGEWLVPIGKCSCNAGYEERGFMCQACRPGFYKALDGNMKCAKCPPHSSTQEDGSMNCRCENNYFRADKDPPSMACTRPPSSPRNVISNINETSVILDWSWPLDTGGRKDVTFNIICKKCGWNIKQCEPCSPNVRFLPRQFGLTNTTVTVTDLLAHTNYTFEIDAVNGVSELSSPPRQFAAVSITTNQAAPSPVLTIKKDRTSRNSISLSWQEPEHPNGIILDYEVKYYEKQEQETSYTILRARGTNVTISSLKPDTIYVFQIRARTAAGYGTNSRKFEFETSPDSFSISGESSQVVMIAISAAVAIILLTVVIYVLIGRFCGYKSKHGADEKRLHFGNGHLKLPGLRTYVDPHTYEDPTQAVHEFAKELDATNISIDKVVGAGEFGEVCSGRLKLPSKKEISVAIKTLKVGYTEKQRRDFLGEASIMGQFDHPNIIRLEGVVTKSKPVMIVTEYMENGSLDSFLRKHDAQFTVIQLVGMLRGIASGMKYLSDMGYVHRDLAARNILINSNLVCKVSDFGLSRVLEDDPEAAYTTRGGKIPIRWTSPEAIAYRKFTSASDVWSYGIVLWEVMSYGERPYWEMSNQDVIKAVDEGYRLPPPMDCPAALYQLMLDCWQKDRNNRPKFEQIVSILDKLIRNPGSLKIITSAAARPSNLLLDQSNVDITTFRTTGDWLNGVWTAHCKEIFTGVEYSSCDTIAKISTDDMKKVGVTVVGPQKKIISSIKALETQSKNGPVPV
To be noted: at 0.1 µM.

In test [17] the target is T2, Ephrin type-A receptor 3 (Homo sapiens). The settings on record: at 1 µM.
Test [18] concerns the target Ephrin type-A receptor 4 (Homo sapiens) (UniProt P54764). To be noted: at 0.1 µM.
The target is the same in test [19]. To be noted: at 1 µM.
For test [20], the target named is T3, Ephrin type-B receptor 2 (Homo sapiens) (UniProt P29323).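 Further: reported as mean inhibition of EPHB2, from the GSK PKIS dataset.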
T3 sequence (whole entry): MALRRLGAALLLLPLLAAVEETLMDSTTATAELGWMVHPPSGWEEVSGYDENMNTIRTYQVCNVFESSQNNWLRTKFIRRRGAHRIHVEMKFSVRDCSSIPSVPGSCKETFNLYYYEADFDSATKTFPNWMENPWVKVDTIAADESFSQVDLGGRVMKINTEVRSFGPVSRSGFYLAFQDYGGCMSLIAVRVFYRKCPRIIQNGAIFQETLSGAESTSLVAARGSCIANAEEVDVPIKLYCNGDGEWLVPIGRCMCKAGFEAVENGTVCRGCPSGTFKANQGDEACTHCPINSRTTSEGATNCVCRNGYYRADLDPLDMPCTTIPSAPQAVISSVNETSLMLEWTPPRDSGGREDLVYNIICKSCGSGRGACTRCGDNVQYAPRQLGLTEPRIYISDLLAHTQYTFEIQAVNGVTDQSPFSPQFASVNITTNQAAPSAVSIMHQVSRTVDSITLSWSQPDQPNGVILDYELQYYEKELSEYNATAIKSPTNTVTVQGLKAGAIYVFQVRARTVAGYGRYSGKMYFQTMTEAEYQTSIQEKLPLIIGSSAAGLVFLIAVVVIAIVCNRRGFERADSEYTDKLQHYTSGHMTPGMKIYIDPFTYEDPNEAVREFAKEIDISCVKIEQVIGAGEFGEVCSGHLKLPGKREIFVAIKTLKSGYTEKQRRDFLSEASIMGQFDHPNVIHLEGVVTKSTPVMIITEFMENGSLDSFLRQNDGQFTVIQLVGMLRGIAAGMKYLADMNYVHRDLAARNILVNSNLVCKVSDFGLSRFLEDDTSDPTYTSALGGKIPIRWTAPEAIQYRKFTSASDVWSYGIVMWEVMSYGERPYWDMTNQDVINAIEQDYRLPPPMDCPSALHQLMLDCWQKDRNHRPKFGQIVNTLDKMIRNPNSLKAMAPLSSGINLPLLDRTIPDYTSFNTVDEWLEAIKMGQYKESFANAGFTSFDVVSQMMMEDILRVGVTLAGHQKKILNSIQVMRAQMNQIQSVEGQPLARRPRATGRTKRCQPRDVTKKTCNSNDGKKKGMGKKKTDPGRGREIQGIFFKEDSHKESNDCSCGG
The settings on record: at 0.1 µM.

Epidermal growth factor receptor (Homo sapiens), P00533 [L858R,T790M], sequence (P00533 whole entry T790M/L858R, looked up): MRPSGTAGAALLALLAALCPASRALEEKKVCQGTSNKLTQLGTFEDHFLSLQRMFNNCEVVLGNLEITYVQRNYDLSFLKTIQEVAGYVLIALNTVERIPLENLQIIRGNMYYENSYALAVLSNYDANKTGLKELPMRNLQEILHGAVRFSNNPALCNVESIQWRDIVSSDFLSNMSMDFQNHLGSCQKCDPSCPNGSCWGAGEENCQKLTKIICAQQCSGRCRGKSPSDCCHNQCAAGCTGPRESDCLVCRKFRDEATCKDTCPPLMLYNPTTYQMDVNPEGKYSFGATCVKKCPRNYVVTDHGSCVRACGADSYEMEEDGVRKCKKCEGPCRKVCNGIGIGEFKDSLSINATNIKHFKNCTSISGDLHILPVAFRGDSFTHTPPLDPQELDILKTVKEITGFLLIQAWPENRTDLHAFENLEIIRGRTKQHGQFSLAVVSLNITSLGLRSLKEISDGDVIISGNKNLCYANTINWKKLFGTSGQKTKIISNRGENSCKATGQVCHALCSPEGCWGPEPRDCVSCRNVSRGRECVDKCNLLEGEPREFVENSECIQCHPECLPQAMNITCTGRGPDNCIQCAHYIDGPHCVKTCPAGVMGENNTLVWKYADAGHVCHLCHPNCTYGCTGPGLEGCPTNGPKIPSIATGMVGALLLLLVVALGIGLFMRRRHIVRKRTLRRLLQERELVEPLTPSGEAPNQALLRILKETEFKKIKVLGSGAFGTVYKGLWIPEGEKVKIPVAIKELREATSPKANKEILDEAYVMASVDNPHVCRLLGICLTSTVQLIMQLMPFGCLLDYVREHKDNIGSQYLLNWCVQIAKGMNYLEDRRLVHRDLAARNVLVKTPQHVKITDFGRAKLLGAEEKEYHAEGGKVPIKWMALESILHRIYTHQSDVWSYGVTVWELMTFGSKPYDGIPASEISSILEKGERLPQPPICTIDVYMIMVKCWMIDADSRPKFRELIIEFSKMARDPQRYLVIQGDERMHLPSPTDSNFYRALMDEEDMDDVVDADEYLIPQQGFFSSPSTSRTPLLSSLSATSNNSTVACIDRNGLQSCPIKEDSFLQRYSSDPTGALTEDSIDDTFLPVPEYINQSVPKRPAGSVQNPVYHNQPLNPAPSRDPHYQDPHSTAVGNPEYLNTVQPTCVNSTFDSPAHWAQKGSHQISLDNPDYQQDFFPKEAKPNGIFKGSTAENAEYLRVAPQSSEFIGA
Tyrosine-protein kinase CSK (Homo sapiens), sequence (P41240 2-450 limits assumed): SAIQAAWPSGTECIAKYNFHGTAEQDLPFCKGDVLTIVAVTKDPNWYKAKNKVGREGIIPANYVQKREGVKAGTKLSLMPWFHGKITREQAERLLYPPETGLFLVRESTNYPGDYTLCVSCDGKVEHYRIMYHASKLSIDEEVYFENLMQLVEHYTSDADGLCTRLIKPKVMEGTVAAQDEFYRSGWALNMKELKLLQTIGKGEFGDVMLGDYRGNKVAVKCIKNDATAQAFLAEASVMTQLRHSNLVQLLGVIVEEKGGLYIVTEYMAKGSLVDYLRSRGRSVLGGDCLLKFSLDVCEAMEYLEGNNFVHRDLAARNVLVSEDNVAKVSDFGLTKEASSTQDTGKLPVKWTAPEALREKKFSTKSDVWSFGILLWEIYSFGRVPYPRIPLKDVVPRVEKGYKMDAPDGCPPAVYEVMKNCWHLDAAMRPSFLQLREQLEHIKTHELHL

As a reminder, the inhibition is the relative decrease from the control value, in per cent. For `CCS(=O)(=O)c1ccc(OC)c(Nc2nccc(N(C)c3ccc4c(C)n[nH]c4c3)n2)c1`, the inhibition in test [1] was 15.2%; in test [2] it was -0.23%; in test [3], -2.28%; in [4], 7.37%; in [5], 35.2%; in test [6], 7.56%. Also, the inhibition in test [7] was 43.1%; in test [8], 7.97%; in test [9], 31.4%; in test [10], 4.42%; in [11], 18.8%; in [12] it was 2.67%. The inhibition in test [13] was 4.47%; in [14], 3.32%; in [15] it was 10.1%; in test [16], 4.4%; in test [17] it was 12.2%; in test [18], 11.8%. Besides, the inhibition in [19] was found to be 45.3%; in test [20], 16.4%.

On to `c1ccc(Nc2ncc(-c3ccccc3)o2)cc1`, for which the inhibition in [1] was determined as 3.75%; in [2], 2.39%; in test [3], 7.24%; in test [4] it was 4.96%; in [5] it was 10.5%; in [6], 4.87%. The inhibition in test [7] is 2.77%; in test [8] it was 2.75%; in test [9] it was 4.14%; in test [10] it was 2.39%; in test [11], 3.42%; in test [12], -0.6%. Also, the inhibition in test [13] was determined as 3.56%; in test [14] it was 1.18%; in [15] it was 0.47%; in [16] it was 3.55%; in test [17] it was 4.8%; in test [18] it was 7.56%. Also, the inhibition in test [19] amounted to 12.1%; in test [20], 7.58%.

As to `Cc1cc(-c2ccccn2)cc(C)c1/C=C/c1cncc(-c2nn[nH]n2)c1`, the inhibition in [1] worked out at 20.2%; in [2], 1.22%; in test [3], 5.62%; in test [4], 2%; in test [5], 9.58%; in [6], 2.87%. Besides, the inhibition in test [7] was 4.85%; in test [8], 2.42%; in test [9], 5.99%; in test [10], -0.39%; in test [11], 1.45%; in test [12], -2.34%. The inhibition stood at 3.4% in test [13]; 0.59% in [14]; 2.96% in [15]; 3.5% in test [16]; 4.9% in test [17]; 6.16% in test [18]. Moreover, the inhibition amounted to 17.3% in test [19] and 5.94% in test [20].

`COC(=O)c1cncc(/C=C/c2c(C)cc(O)cc2C)c1`: the inhibition in test [1] came to 24.8%; in [2] it was 1.69%; in test [3] it was 10.3%; in [4] it was 0.29%; in [5], 3.19%; in [6], 2.6%. Moreover, the inhibition in test [7] came out at 11.5%; in [8], 3.47%; in test [9], 7.07%; in test [10] it was 2.64%; in [11], 4.21%; in [12], 0.04%. Besides, the inhibition in test [13] amounted to 4.09%; in [14], 10.3%; in [15], 40.2%; in test [16], 7.42%; in test [17], 16.2%; in test [18], 19%. Also, the inhibition in [19] stood at 66.6%; in test [20], 15.3%.

Turning to `COc1cccc(-n2nc(C)c3c(N/N=C(\C)c4ccncc4)ncnc32)c1`, the inhibition was 0.42% in test [1]; 0.8% in [2]; 0.38% in test [3]; 1.03% in test [4]; 2.43% in test [5]; -0.3% in test [6]. In addition, the inhibition in test [7] was 1.45%; in test [8] it was -0.04%; in [9] it was 0.7%; in test [10], -1.78%; in test [11], -1.56%; in [12], -0.53%. Besides, the inhibition is -1.32% in test [13]; -1.68% in test [14]; -1.94% in test [15]; -0.57% in test [16]; 2.37% in [17]; 3.69% in test [18]. In addition, the inhibition was 6.36% in test [19] and 2.52% in test [20].

Consider `Cc1ccc2c(-c3ccnc(Nc4cccc(C(F)(F)F)c4)n3)c(-c3ccccc3)nn2n1`, for which the inhibition in [1] was determined as 11.4%; in test [2] it was 6.32%; in test [3] it was 47.4%; in [4] it was 28.9%; in [5] it was 70.3%; in [6], 82.3%. Further, the inhibition in test [7] turned out to be 94.8%; in test [8], 48.2%; in test [9], 88.2%; in test [10] it was 10.9%; in test [11] it was 57.7%; in test [12], 35.2%. Also, the inhibition was 87.6% in test [13]; 0.69% in test [14]; 4.04% in test [15]; 5.98% in test [16]; 15.1% in [17]; 8.59% in test [18]. Besides, the inhibition in [19] is 33.9%; in [20] it was 17.6%.
